In PubChem BioAssay (NCATS) one finds outcome, caspase-3 activation and Potency data, which are given here for three compounds.

The nature of test [1]: Cellular Toxicity (caspase-3) SHSY5Y (AID 657). The procedure, abridged: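 SH-SY5Y human neuroblastoma cells, 1500/well, exposed to compound for 16 hours at 37 °C in complete medium. Caspase-3/7 activity read by Caspase-Glo luminescence after 1 hr at room temperature, normalized to DMSO and 10 uM staurosporine; AC50 from Hill fit.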
Test [2] in a line: Cellular Toxicity (caspase-3) MRC-5 (AID 659). The procedure, abridged: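 MRC-5 human normal lung fibroblasts, 1500 cells/well, treated 16 h at 37 °C in complete medium. Caspase 3/7 measured by Caspase-Glo luminescence after 1 h at room temperature. Normalized to DMSO and 10 uM staurosporine; AC50 from Hill fit.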
Test [3] in a line: Cellular Toxicity (caspase-3) Mesangial (AID 660).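 Further: cells exposed to compound for 16 h before the caspase read.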 The essentials: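 Human renal glomerular mesangial cells (1000/well) were treated with compounds for 16 h at 37 °C in complete medium, then caspase 3/7 activity was read by Caspase-Glo luminescence. Data were normalized to DMSO and 100 uM tamoxifen; AC50 from Hill fits.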
A short description of test [4]: Cellular Toxicity (caspase-3) Hek293 (AID 664).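 Further: cells exposed to compound for 16 h at 37 °C before readout.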 The essentials: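 HEK293 cells were exposed to compounds in complete medium for 16 hr at 37 °C, then caspase-3/7 activity was read by Caspase-Glo 3/7 luminescence after 20 min at room temperature. Data normalized to DMSO and 100 uM tamoxifen; AC50 from Hill fits.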
Test [5] in a line: Cellular Toxicity (caspase-3) N2a (AID 665).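 Further: compound exposure lasted 16 h at 37 °C before readout.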 Conditions: N2a cells, luminescence, normalized: DMSO 0%, 10 µM staurosporine 100%; at 92.2 µM (top of the series). The essentials:
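Mouse N2a neuroblastoma cells (1500/well) were treated with compounds for 16 h at 37 °C, then caspase-3/7 activity was read by Caspase-Glo luminescence after 1 h at room temperature. Data were normalized to DMSO and 10 uM staurosporine; AC50 from Hill fits.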

Test [6] can be described thus: MultiTox-Fluor Cytotoxicity Assay - LYMP1-001 - Live Cells (AID 947). Further: potency means the concentration at half of the fitted maximal effect.
Test [7] is described as follows: Cell Viability - LYMP2-009 (AID 968). Further: potency means the concentration at half of the fitted maximal effect; nearly all actives have a fitted effect of over 55% in size.
The nature of test [8]: Cell Viability - LYMP2-015 (AID 971). Further: potency means the concentration at half of the fitted maximal effect; nearly all actives have a fitted effect of over 55% in size. The procedure, abridged:
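Human lymphoblastoid cells (2500/well) in complete medium were preincubated 5 hr at 37 C, then compound-treated 24 hr at 37 C. Intracellular ATP was read by CellTiter-Glo luminescence after 30 min at room temperature; AC50 came from Hill-equation concentration-response fits.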

Test [9] can be described thus: Cell Viability - LYMP2-006 (AID 978). Further: potency means the concentration at half of the fitted maximal effect; nearly all actives have a fitted effect of over 60% in size. The procedure, abridged:
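Human lymphoblastoid cells (LYMP2-006), 2500/well in complete medium, were treated with compound for 24 hr at 37 C. Cellular ATP was read by CellTiter-Glo luminescence after 30 min, and AC50 values came from Hill-equation fits of concentration-response data.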

Test [10] in a line: Cell Viability - LYMP2-007 (AID 979).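 Further: potency means the concentration at half of the fitted maximal effect; cells exposed to compound for 24 h before reading; nearly all actives have a fitted effect of over 60% in size.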 The essentials:
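Human lymphoblastoid cells (2500/well) were plated in complete medium, incubated 5 hr at 37 C, then exposed to compounds for 24 hr at 37 C. Intracellular ATP was read by CellTiter-Glo luminescence after 30 min at room temperature; AC50 from Hill fits.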

Test [11] deals with Androgen receptor (Homo sapiens) (UniProt P10275). Put plainly: qHTS assay for small molecule antagonists of androgen receptor signaling (AID 588516; active means well fitted curve in the direction sought with a large enough effect in the signal ratio, with a control signal flat, not every such curve was filed as active; the % refers to the signal ratio; further: on the % scale 0 is the no-effect control and ±100 the full control effect). The procedure, abridged:
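AR-UAS-bla GripTite HEK 293 cells (2000/well) treated with compound titrations plus 10 nM R1881 for 16 h at 37C. Beta-lactamase read by CCF4 FRET (460/530 nm); IC50 from Hill fits, normalized to R1881 and DMSO control wells.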
For orientation: In qHTS, concentration-response curves come from the screen itself.

Test [12] can be described thus: qHTS screen for small molecules that inhibit ELG1-dependent DNA repair: Hit Confirmation with 5FU Viability (AID 624250).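 Further: potency means the concentration at half of the fitted maximal effect; viability measured 16 h after compound addition.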 As to conditions: cell viability with 5-FU. The essentials: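 Using CellTiter-Glo, viability of ELG1-luciferase HEK293T cells was assessed 16 h after adding compounds with 5-fluorouridine at a final 10 µM.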
In test [13] the target is Luciferin 4-monooxygenase (Photinus pyralis) (UniProt P08659). Description: qHTS screen for small molecules that inhibit ELG1-dependent DNA repair: Hit Confirmation in Biochemical Luciferin Assay (AID 624253). Further: on the % scale 0 is the no-effect control and ±100 the full control effect. The procedure, abridged: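 Counter-screen against purified firefly luciferase: substrate reagent dispensed first, then compound or DMSO by pintool, then luciferase enzyme added. Luminescence read on a CCD-based imager.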

Unmarked numbers belong to inactive results. Records with an inconclusive call do not appear. Some of the results follow. Activity calls are given as the source filed them. Unless noted, the call rests on the fitted dose curve; in most records, active means well fitted curve in the direction sought with a large enough effect; inconclusive means small, poorly fitted or top-dose-only effect, or another doubt; inactive means no such curve, though single readings can be large; an effect the other way counts as inactive or inconclusive.

Chain of Androgen receptor (Homo sapiens) (P10275 whole entry, looked up): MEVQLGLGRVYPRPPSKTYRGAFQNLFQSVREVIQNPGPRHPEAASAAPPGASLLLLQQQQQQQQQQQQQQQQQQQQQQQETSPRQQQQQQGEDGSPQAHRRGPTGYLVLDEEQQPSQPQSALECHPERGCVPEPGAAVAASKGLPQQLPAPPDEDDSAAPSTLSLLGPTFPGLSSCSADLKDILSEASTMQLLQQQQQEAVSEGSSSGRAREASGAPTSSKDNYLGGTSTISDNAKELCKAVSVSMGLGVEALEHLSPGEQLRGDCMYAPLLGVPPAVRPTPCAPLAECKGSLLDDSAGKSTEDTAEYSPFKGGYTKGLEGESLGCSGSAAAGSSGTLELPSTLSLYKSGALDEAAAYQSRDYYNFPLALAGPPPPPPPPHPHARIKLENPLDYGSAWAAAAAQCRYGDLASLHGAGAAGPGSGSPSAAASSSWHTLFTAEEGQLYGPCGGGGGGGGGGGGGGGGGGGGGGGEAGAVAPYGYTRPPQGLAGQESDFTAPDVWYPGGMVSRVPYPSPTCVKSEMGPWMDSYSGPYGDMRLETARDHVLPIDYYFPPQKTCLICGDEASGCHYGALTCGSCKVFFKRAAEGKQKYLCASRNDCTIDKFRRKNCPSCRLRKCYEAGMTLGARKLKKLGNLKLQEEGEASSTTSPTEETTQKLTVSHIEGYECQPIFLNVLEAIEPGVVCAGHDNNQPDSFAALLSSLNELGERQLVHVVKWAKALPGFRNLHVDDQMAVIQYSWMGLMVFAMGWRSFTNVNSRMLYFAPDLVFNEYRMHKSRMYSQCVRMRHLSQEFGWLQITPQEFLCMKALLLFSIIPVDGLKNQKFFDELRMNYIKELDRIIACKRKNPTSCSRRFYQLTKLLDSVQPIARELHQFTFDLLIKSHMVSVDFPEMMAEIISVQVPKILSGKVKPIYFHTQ

Turning to `O=C1C(Cl)=C(Cl)C(=O)C(Cl)=C1Cl`, the result in [1], in test [2], in [3] and in test [4] was inactive. Moreover, the caspase-3 activation in test [5] was -13.5%. Moreover, the Potency is 39.8 µM (active) in [6]; 20 µM (active) in test [7]; 39.8 µM (active) in test [8]; 31.6 µM (active) in [9]; 15.8 µM (active) in [10].
In the case of `O=C(O)COc1cc(Cl)c(Cl)cc1Cl`, the Potency entry in test [11] is “inactive”.
On to `COC1CC(OC2CC[C@@]3(C=O)C4CC[C@]5(C)C(C6=CC(=O)OC6)CC[C@@]5(O)C4CC[C@]3(O)C2)OC(C)C1O` (stereo partly drawn), for which, in test [12], the Potency was 0.706 µM (active). Further, in test [13], the outcome was inactive.
